Screening results from PubChem BioAssay.
SMARCA2 activ: SMARCA2 (BRM) function activators, primary screen, cell-based, luminescence, high throughput; MG213 cells, MMTV-luciferase reporter, dexamethasone, overnight; activation, % at 9.1 µM; hit rate 1% among 370,000; AID 652017, 2013; in the data active = activation above about 7.8%;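 note: 0% = vehicle wells and 100% = reference activator wells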
JMJD2C inh: inhibitors of GASC-1 histone demethylase, primary screen, biochemical, fluorescence, DELFIA europium | GST-JMJD2C(1-420) H3K9me3 demethylation | hit rate 0.069% among 330,000 | Lysine-specific demethylase 4C (Homo sapiens), Q9H3R0 | AID 2099, 2009 | inhibition, % at 2.35 µM;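 active = more than half of a compound's replicate wells show inhibition beyond 50%, single wells judged on their own value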;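 note: signal counts dimethyl H3K9 product captured on neutravidin plate; 0% = median of DMSO wells and 100% = 0.3 times that DMSO median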
Target sequence (Q9H3R0 1-420 limits assumed): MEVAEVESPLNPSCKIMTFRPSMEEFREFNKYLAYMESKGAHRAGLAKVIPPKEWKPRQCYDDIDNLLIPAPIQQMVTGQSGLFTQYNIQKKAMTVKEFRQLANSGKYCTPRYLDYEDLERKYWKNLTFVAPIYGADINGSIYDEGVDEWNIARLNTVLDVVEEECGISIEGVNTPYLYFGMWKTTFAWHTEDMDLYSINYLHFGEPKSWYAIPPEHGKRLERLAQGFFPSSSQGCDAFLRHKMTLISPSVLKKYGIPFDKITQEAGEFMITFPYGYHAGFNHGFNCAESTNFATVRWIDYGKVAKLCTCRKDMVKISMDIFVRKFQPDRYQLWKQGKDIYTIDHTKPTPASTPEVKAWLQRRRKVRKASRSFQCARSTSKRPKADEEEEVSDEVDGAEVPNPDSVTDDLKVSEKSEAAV
Granule exo inh: LAMP-1 surface exposure blockers, TALL-104 cells – cell-based, flow cytometry, MLPCN library, primary screen. TALL-104 LAMP-1 surface exposure; cells stimulated with thapsigargin and PMA. inhibition, % at 10 µM. hit rate 0.66% among 360,000. AID 651702, 2012;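 active = inhibition above about 55%, limit read from the data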
ALR H2O2 inh: inhibitors of human ALR sulfhydryl oxidase, primary screen, biochemical, H2O2 detection, HRP-luminol luminescence, single point | inhibition, % (no concentration beside the values) | hit rate 3.8% among 290,000 | purified ALR, DTT oxidation | AID 485317, 2010 | FAD-linked sulfhydryl oxidase ALR (Homo sapiens), P55789;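 active = mean replicate inhibition above about 79%, with every replicate also reaching it, limit read from the data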
Target sequence (P55789 whole entry, looked up): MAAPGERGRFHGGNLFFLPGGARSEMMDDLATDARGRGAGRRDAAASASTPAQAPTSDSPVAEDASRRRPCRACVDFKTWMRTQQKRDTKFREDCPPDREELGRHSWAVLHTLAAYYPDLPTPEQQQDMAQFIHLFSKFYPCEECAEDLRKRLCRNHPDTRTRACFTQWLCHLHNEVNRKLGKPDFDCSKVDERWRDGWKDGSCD
MIN6 prolif-1: inducers of MIN6 beta-cell proliferation, primary screen, ATP luminescence, uHTS. proliferation, % at 10 µM. hit rate 0.29% among 330,000. MIN6 cells proliferation, ATPlite luminescence, 48 h; cells starved in 0.2% serum; 100% = growth in 10% serum;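 active = compounds whose signal lies at least 3.5 SD above the mean of all wells on their plate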;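 note: 0% = DMSO-treated cells in low-serum medium and 100% = 10% serum control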
M18AAP inhibitor: PfM18AAP inhibitors, malaria aminopeptidase, primary screen, biochemical, QFRET, recombinant enzyme; M18 aspartyl aminopeptidase (Plasmodium falciparum 3D7); H-Glu-NHMec fluorogenic cleavage; inhibition, % at 7.35 µM; hit rate 1.2% among 290,000; AID 1822, 2009;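 active = inhibition above the campaign mean inhibition over all tested compounds plus 3 SD, cut at about 28% in these data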;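 note: 0% = plate median of test compound wells and 100% = 2 mM ZnCl2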
MIN6 prolif-2: inducers of beta-cell proliferation in MIN6, confirmation, MIN6 cells, mouse | shares compounds with MIN6 prolif-1 | 920 tested, under 10 active | AID 463095, 2010 | proliferation increase, % at 50 µM | ATPlite luminescence, 48 h; cells kept in 0.2% serum; scaled between 0.2% and 10% serum;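 active = proliferation increase above 40% at any of the four tested concentrations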
* = called active by the depositor; · = no result given. This is a sample that favours compounds with a hit; in the whole collection about 5.4% have one here.

SMILES | SMARCA2 activ | JMJD2C inh | Granule exo inh | ALR H2O2 inh | MIN6 prolif-1 | M18AAP inhibitor | MIN6 prolif-2
CCN1C(=O)/C(=C/c2ccc(C)o2)N(C)C1=S | 0 | 0 | 58* | 2 | 0.0* | 10 | -1
CC(=O)OCC(=O)NCC1CCN(C(=O)C(=O)c2cc3ccccc3o2)CC1 | -5 | · | · | · | · | · | ·
Cc1ccc(F)cc1NC(=O)Nc1cc(C(C)(C)C)nn1C | 6 | -46 | -3 | 10 | 6.9* | 5 | -3
Cc1ccc(S(=O)(=O)N2CCC3(CC2)OCCN3S(=O)(=O)c2cccs2)cc1 | -2 | 7 | 6 | -3 | 0 | · | ·
COc1cc2c(cc1OC)C(Nn1cnnc1)=NC1(CCCC1)C2 | -1 | 0 | 0 | · | 5.2* | -4 | 1
Cc1ccc(-c2nnc(SCC(=O)NNC(=S)Nc3ccccc3)n2C2CCCCC2)cc1 | -4 | · | · | · | · | · | ·
CCOCCCn1c(=NC(=O)c2cccs2)c(C#N)cc2c(=O)n3ccccc3nc21 | -1 | -8 | 2 | · | 14* | -2 | 3
NS(=O)(=O)c1ccc(CCNC(=O)C(=O)NCC2OCCN2S(=O)(=O)c2ccc(F)cc2)cc1 (configuration not stated) | -1 | -11 | -2 | -2 | -4 | -8 | ·
CCS(=O)(=O)N1Cc2ccccc2CC1C(=O)Nc1ccc(OC)cc1 (configuration not stated) | -1 | 3 | -2 | -11 | -3 | -9 | ·
CS(=O)(=O)c1ccc(-c2csc(-c3cccnc3)n2)cc1 | -1 | 16 | -9 | · | 9.8* | 6 | 3
COc1ccc(OCc2cc(C(=O)N(Cc3nccn3C)C(C)C)no2)c2ccccc12 | 0 | -13 | 21 | -11 | 12* | 3 | -6
CCC(NC(=O)c1ccc2c(ccn2Cc2cccc(-c3ccccc3C(=O)O)c2)c1)c1ccccc1 (configuration not stated) | 0 | · | · | · | · | · | ·
c1ccc2sc(N3CCOCC3)nc2c1 | 1 | -2 | -3 | -2 | -3 | 0 | ·
CCOc1ccccc1CNC(=O)CNC(=O)c1cccs1 | · | -3 | -7 | -2 | 17* | -12 | 1
COc1ccc(C(=O)NNS(=O)(=O)c2ccccc2)cc1 | 1 | 13 | 1 | · | 0.0* | 3 | 1
CCC[C@@H](O)c1cc2cc(OC)c(OC)cc2c(=O)o1 | 2 | -4 | -7 | -12 | 12* | · | -6
Cc1ccc(C)c(-c2csc(Nc3ncccn3)n2)c1 | 1 | -2 | -1 | -11 | -3 | -14 | ·
Cc1ccc(C)c(CSc2nc3[nH]ncc3c(=O)[nH]2)c1 | 0 | -1 | -3 | 2 | -2 | 8 | ·
COc1cc(/C=N/NS(=O)(=O)c2ccc3ccccc3c2)ccc1OCCN1CCOCC1 | 10* | 2 | -3 | 99* | 0.0* | -10 | -5
Cn1c(O)c(N=NC(=O)CNC(=O)c2ccccc2)c2ccccc21 | -1 | -21 | -12 | -2 | 0.0* | -2 | 0
COc1ccc(C2CCC3(CCC(=O)N3CCOC(=O)NCc3ccc(Cl)cc3)CC2)cc1 (configuration not stated) | -6 | · | · | · | · | · | ·
COc1cc(S(=O)(=O)NC2CCCCC2C)ccc1-n1cnnn1 (configuration not stated) | -2 | -8 | -1 | -15 | 7.6* | 1 | -4
CNC(=O)c1ccccc1NC(=O)c1cccc(S(=O)(=O)N2CCCCC2)c1 | 1 | -18 | -1 | · | 7.6* | 8 | -4
Cc1ccnn1CCC(=O)N1CCCC(Nc2ccc(C(C)C)cc2)C1 (configuration not stated) | -2 | · | 0 | · | · | · | ·
O=C(NC1CCCCC1)N(c1ccccc1)c1nnc(-c2cccc([N+](=O)[O-])c2)s1 | 3 | · | -4 | · | · | · | ·
SMILES | SMARCA2 activ | JMJD2C inh | Granule exo inh | ALR H2O2 inh | MIN6 prolif-1 | M18AAP inhibitor | MIN6 prolif-2
COc1ccc(-c2nc(CS(=O)CC(=O)NC3CCCCC3)c(C)o2)cc1 (configuration not stated) | -2 | 14 | 6 | 66 | -2 | -8 | ·
Nc1ncnc(N2CCc3ccccc32)c1[N+](=O)[O-] | -4 | -22 | -1 | 29 | 20* | -8 | 9
CC(=O)N1CCN(CC(O)Cn2c3ccccc3c3ccccc32)CC1 (configuration not stated) | -2 | 1 | 1 | -35 | 6.6* | 0 | -6
COc1ccc(N2C(=NC(=O)C3CC3)SC3CS(=O)(=O)CC32)cc1Cl (configuration not stated) | 0 | 0 | 0 | 0 | 11* | 1 | 0
COc1ccc(NC(=O)C[C@H]2C(=O)N(C3CCCCC3)C[C@@H]2C)cc1 | -4 | · | -1 | · | · | · | ·
COc1ccc2[nH]c3c(c2c1)CC(C)NC3=O (configuration not stated) | -3 | -10 | -4 | -14 | 7.3* | 2 | 4
Cc1cc(-c2nnc(SCC(=O)Nc3ccccn3)o2)no1 | -1 | 5 | -5 | 42 | 0 | 5 | ·
C=CCOn1c(C)c(C(C)=O)c2c3no[n+]([O-])c3ccc21 | 2 | 3 | 0 | -5 | 7.6* | -2 | 4
O=C(NCCc1ccccc1)OCc1cn(-c2ccc(F)c(F)c2)nn1 | 0 | · | · | · | · | · | ·
N#Cc1c2n(c3c(=O)n(Cc4ccc(Cl)cc4)cnc13)CCCCC2 | -1 | 0 | 1 | · | -2 | 5 | ·
CCOc1ncccc1C(=O)Nc1cccc(S(=O)(=O)NC2=NCCC2)c1 | -1 | 6 | -12 | 0 | 12* | · | 0
COc1ccc(CNC(=O)c2cccnc2Sc2ccc(C)c(C)c2)cc1 | 0 | 3 | -4 | · | 0 | -4 | ·
CCc1onc(C)c1C(=O)O | -3 | -5 | 3 | 0 | 7.5* | -1 | -3
O=C(Nc1cccnc1)Nc1cccc(F)c1 | -1 | -4 | -22 | -6 | -2 | 3 | ·
O=C(NC1CCCC1)C1CCN(S(=O)(=O)c2ccc3[nH]c(=O)oc3c2)CC1 | 0 | · | · | · | · | · | ·
CC(=O)Nc1nc(Cn2nnc(-c3ccc4c(c3)OCO4)n2)nc(N(C)C)n1 | -3 | 11 | 1 | 43 | 8.8* | -3 | 2
Cc1ccc2c(n1)sc1c(-c3ccccc3)c(C#N)c(N)nc12 | -2 | 12 | 0 | -3 | 5.9* | 7 | 5
CCOC(=O)C1(Cc2ccccc2C)CCCN(C(=O)CCn2nccc2C)C1 (configuration not stated) | -1 | -6 | -1 | 0 | 11* | 4 | -4
c1cc(-c2nnc3sc(C4CCCCC4)nn23)ccn1 | -2 | 14 | -1 | -1 | 9.0* | -4 | 3
